Laboratory results: article PMC4336329 (PLoS ONE, 2015)
Hit rate of the full screen: of about 310,000 compounds, about 14,000 (4.5%) showed an effect of 50% or more. Effects have a minus sign here. Shown is part of a subset that was picked to be rich in strong results.

The molecules below were run against human ether-à-go-go-related gene (hERG) potassium channel (human, UniProt Q12809) (assay: primary screen, population patch clamp on CHO cells stably expressing hERG; higher = less effect of the substance).
Sequence of human ether-à-go-go-related gene (hERG) potassium channel (Q12809 whole entry, looked up): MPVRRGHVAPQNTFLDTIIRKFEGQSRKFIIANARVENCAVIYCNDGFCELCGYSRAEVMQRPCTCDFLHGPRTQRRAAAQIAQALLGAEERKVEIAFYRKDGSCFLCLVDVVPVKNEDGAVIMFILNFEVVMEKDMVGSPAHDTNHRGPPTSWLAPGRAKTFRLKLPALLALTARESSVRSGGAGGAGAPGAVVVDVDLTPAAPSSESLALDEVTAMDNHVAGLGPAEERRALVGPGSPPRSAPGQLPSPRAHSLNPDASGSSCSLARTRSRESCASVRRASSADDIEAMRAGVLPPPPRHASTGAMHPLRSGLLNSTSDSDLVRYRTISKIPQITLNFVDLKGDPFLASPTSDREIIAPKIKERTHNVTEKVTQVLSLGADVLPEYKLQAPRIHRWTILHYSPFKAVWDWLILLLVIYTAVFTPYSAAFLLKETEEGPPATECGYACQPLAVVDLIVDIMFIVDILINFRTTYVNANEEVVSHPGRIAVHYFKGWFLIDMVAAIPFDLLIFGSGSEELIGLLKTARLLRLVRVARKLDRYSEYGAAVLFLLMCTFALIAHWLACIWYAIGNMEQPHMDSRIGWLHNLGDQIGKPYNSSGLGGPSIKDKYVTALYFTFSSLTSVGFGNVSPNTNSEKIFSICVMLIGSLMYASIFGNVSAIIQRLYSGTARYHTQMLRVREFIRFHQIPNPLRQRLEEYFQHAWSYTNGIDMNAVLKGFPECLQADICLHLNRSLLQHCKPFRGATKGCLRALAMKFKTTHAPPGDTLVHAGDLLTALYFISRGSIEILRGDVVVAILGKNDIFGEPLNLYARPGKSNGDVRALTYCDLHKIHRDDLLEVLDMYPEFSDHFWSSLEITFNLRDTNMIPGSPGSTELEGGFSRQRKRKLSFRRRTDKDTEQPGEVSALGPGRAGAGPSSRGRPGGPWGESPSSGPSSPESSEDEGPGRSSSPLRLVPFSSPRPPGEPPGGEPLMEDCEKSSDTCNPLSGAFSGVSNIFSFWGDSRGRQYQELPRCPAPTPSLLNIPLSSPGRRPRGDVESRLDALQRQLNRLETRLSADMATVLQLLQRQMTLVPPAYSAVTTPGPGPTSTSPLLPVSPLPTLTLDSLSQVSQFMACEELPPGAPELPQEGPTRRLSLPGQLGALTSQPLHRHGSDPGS
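Also: peak tail current of the secondary pulse compared with the same well before compound.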

Compound	hERG current change (%, negative = inhibition) at 10uM [%]
CCCn1c2ccccc2c2cnn(CC(=O)NC(C)CC)c(=O)c21 (centres unmarked)	7.84
Cc1ccc(NC(=O)c2sc3ncn(CC(=O)N4CCN(c5ccccn5)CC4)c(=O)c3c2C)cc1Cl	-7.77
CC1(C)CC(=O)CC2(C1)NCC(c1ccccc1Cl)c1c2[nH]c2ccccc12.Cl (centres unmarked)	-51.4
COc1ccccc1CCNC(=O)CN1C(=O)c2ccccc2S1(=O)=O	2.11
CC(=O)Nc1ccc(NC(=O)C(C)OC(=O)c2cccc(S(=O)(=O)N3CCCC3)c2)cc1 (centres unmarked)	10.4
CN1CCN(Cc2nc3ccccc3c(=O)n2CC#N)CC1	-2.87
CN(C)CCNc1ncnc2c1sc1nc(N3CCCC3)c3c(c12)CC(C)(C)OC3	-20.4
O=C(C1=C[C@H](C2CC2)C[C@H](OCc2ccc(CO)cc2)O1)N1CCN(Cc2ccc3c(c2)OCO3)CC1	-57.8
COc1ccc(N(CC(=O)N2CCc3ccccc3C2)S(=O)(=O)c2ccccc2)cc1	-32.1
O=C(CN(Cc1ccco1)C(=O)c1ccc(N2CCCC2=O)cc1)Nc1ccccc1C(F)(F)F	-46.3
O=C(/C=C/c1ccc(OCCCF)cc1)N1CCN(Cc2ccccc2)CC1	-65.6
CC(C)CN1C=C2C(=O)C(C)(OC(=O)C3CCCC3)C(=O)C=C2C=C1c1ccsc1 (centres unmarked)	-0.438
CCCCN(C)C(=O)CCC(=O)Nc1ccc2nc(N3CCN(C)CC3)cc(C)c2c1	11
CC(C(=O)NCc1ccc(Cl)cc1)n1cccc1C(=O)c1ccccc1 (centres unmarked)	-21.4
Cc1ccc(CNC(=O)[C@@H](NC(=O)Cc2ccccc2)C(C)C)cc1	6.89
COc1ccc(CNc2ncc(-c3ccc(F)cc3)n2C)c2ccccc12.O=C(O)C(=O)O	-35.1
O=c1[nH]n2c(C(F)(F)F)cc(C3CC3)nc2c1N=Nc1ccccc1	12.2
CCc1nnc(NC(=O)C2CCCN2S(=O)(=O)c2ccccc2)s1 (centres unmarked)	14.8
CC(C)(C)C(=O)CNS(=O)(=O)c1ccc(S(=O)(=O)NC2CC2)cc1	12.3
COc1ccc(-c2[nH]ncc2CN2CCC(OCc3ccccc3)CC2)c(F)c1	-80.7

Compound	hERG current change (%, negative = inhibition) at 10uM [%]
O=C(NCc1nc2ccccc2[nH]1)C1=C[C@H](c2ccccc2)C[C@H](OCc2ccc(CO)cc2)O1	-13.6
Cc1c(C=O)n(C)n(-c2ccccc2)c1=O	11.5
COc1ccc(C)cc1NC(=O)C1CCCCC1C(=O)O (centres unmarked)	14.7
O=C(C1=C(O)C(=O)N(c2ncccn2)C1c1cccs1)c1ccco1 (centres unmarked)	14.3
CN(C)c1ccc(N/C=C/C(=O)C(C)(C)C)cc1	15.9
Fc1ccc(-[n+]2nc(Nc3ccccc3)sc2-c2ccc(OCc3ccccc3)cc2)cc1.[Cl-]	-20.5
O=C(COC(=O)CCS(=O)(=O)c1ccccc1)Nc1cc(S(=O)(=O)N2CCCCC2)ccc1Cl	-4.61
C=CCn1c(SCC(=O)Nc2ccc3c(c2)OCCO3)nnc1-c1ccccn1	-28.3
CCOc1ccccc1C(=O)N1CCN(C(c2ccccc2)c2ccccc2)CC1	0.314
COc1ccccc1C(CNC(=O)C(C)(C)Oc1ccc(Cl)cc1)N1CCCC1 (centres unmarked)	-45.1
COc1ccccc1NC(=O)C(C)OC(=O)c1cccc(-n2cnnn2)c1 (centres unmarked)	-35.2
COc1ccc(OCC(=O)Nc2ccc(N3CCN(C(=O)c4ccco4)CC3)cc2)cc1	0.974
Cc1nn(CC(=O)NC2(C#N)CCCCC2)c(C)c1[N+](=O)[O-]	3.09
Cc1oc(-c2ccccc2F)nc1CS(=O)(=O)CC(=O)NCc1ccco1	-27.3
COC(=O)C1=C(Nc2ccc(OC)cc2)C=C(C)C(C(=O)OC)C1c1ccc(C)cc1 (centres unmarked)	18.9
O=C(CSc1nnc(CNc2ccc(F)cc2)o1)N1CCN(C(=O)c2ccco2)CC1	-50.8
Cc1ccc2oc(-c3ccccc3)nc2c1	11.3
COc1ccc(CNC(=O)CCS(=O)(=O)c2ccc(Br)cc2)cc1	7.33
CN(C)S(=O)(=O)c1cccc(C(=O)N(Cc2ccc(F)cc2)Cc2ccco2)c1	-52.3
Cc1cc(C)n2nc(CC(=O)NC3CCCCCCC3)nc2n1	-70.9

Compound	hERG current change (%, negative = inhibition) at 10uM [%]
OCC[C@H]1C[C@H](O)[C@@H](O)[C@]2(CCc3ccccc3O2)O1	6.41
COC(=O)c1cc(S(=O)(=O)NCC2CCN(Cc3cc(C)ccc3C)CC2)cn1C	-27.5
CSc1ccc(CN(C)C(=O)CSCC(=O)Nc2ccc(C)cc2)cc1	-73
COc1ccc(N2C(=O)c3ccccc3NC23CCC(C)CC3)cc1 (centres unmarked)	4.35
CC1CCN(CCn2c(=S)[nH]c3cc4c(cc3c2=O)OCO4)CC1	-27.4
Cc1ccccc1/C=N\NC(=O)c1ccc(Cn2cccn2)o1	4.98
CCN(CC(=O)Nc1ccc(NC(C)=O)cc1)C(=O)CSCC(=O)Nc1ccc(C)cc1	2.95
CCOC(=O)C1(Cc2cccc(OC)c2)CCN(Cc2cccc(O)c2)CC1	-54.7
O=C(NCc1ccco1)c1ccc2c(=O)n(CC3CCCO3)c(=S)[nH]c2c1 (centres unmarked)	-1.68
c1ccc(-n2nnnc2SCc2ccccn2)cc1	7.26
CC(=O)Nc1ccc(S(=O)(=O)NCc2nnnn2-c2ccc(F)cc2)cc1	3.41
O=C(c1cccc(Oc2ccc([N+](=O)[O-])cc2)c1)N1CCOCC1	-34.3
O=C(COC(=O)c1cccc(S(=O)(=O)NCc2ccccc2)c1)Nc1ccccc1OC(F)F	11.5
COc1ccccc1N1CCN(CCc2ccccc2)CC1	-59.4
O=C(Nc1ccccc1N1CCOCC1)c1ccc(S(=O)(=O)NCc2ccco2)cc1	-15.7
N/C(=N\OC(=O)CCc1ccccc1)c1cccc(Br)c1	1.33
CCOc1ccc(Br)cc1/C(C)=N\NC1=NCCN1.Cl	-48.6
CN1CCN(CC(=O)Nc2ccc(Oc3ccccc3)cc2)CC1	-47.5
CCOc1ccc(OCC)c(NC(=O)C2CCN(c3nn4c(=O)cc(C)nc4s3)CC2)c1	-30.5
